# Only some compounds are listed: those with a hit (about 2.4% of all), similar ones and a draw of the others.
# D2 PAM-1 – HTS Assay for Positive Allosteric Modulators of the Human D2 Dopamine Receptor: Primary Screen for Potentiators; 0.34% of 340,000 active; HEK293 T-REx D2, calcium flux, EC20 dopamine potentiation; AID 485347, 2010; potentiation, % at 10 µM;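 active means potentiation over 3 SD above the plate norm, cut at about 30% in these data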
# Target sequence (P14416 whole entry, looked up): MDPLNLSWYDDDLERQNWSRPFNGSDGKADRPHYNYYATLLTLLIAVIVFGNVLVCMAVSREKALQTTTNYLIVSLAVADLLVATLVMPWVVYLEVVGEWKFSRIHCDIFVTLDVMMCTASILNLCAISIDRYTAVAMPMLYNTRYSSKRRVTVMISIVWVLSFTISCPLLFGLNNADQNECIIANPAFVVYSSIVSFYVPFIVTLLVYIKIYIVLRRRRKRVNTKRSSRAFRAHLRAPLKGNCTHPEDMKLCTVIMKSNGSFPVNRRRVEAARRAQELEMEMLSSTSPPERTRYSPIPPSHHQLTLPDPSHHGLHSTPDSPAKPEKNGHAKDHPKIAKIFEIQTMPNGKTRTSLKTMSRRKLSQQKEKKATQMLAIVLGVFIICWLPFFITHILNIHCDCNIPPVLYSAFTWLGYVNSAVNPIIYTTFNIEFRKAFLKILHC
#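 Tetracycline-induced HEK293 T-REx cells force-coupled to calcium signalling expressed D2; compounds were pin-added after a 10 s baseline, read kinetically 180 s, then an EC20 dopamine challenge followed with a further 180 s calcium read.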
# D2 antag – HTS Assay for Allosteric Antagonists of the Human D2 Dopamine Receptor: Primary Screen for Antagonists | inhibition, % at 10 µM | 2% of 340,000 active | D(2) dopamine receptor (Homo sapiens), P14416 | HEK293 TREx D2 cells, calcium flux, dopamine EC80 | AID 485344, 2010; in the data active means inhibition above about 30%; inactive means below that, where a call was filed
#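 Tetracycline-induced HEK293 TREx cells expressing D2 receptor forced-coupled to calcium signalling, loaded with no-wash calcium dye. Compounds added and calcium flux read 180 s, then dopamine added at EC80 and read a further 180 s.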
# D2 PAM-2 – Beta-Arrestin HTS for Positive Allosteric Modulators of the Human D2 Dopamine Receptor: Potentiators; potentiation, % (no concentration beside the values); DiscoveRx D2 beta-arrestin cells, luminescence, 90 min; 100% = 57 uM dopamine signal; AID 624464, 2012; 0.23% of 360,000 active; D(2) dopamine receptor (Homo sapiens), P14416; in the data active means potentiation above about 50%; inconclusive means mostly about 30% to 49%
#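 PathHunter D2 cells, attached overnight at 37 deg C, received compound in DMSO plus dopamine at EC20 (50 nM final) for 90 min at 37 deg C. Beta-arrestin recruitment was read as luminescence after 1 h with detection reagent at ambient temperature.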
# D2 ag-1 – Beta-Arrestin HTS for Positive Allosteric Modulators of the Human D2 Dopamine Receptor: Agonists. 0.084% of 360,000 active. activation, % (no concentration beside the values). D(2) dopamine receptor (Homo sapiens), P14416. AID 624465, 2012. DiscoveRx PathHunter D2 beta-arrestin, luminescence, 90 min; 100% = 57 uM dopamine signal; in the data active means activation above about 40%; inconclusive means between about 15% and that limit
#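 Agonist mode: compounds alone added to overnight-plated D2 PathHunter cells for 90 min at 37 C, with 57 uM final dopamine (EC100) defining full response. Beta-arrestin recruitment detected by chemiluminescent reagent, read after 1 h at ambient temperature.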
# D2 ag-2 – HTS Assay for Allosteric Agonists of the Human D2 Dopamine Receptor: Primary Screen for Agonists; D(2) dopamine receptor (Homo sapiens), P14416; HEK293 T-REx D2 cells, calcium flux agonist mode; activation, % at 2 µM; 0.53% of 340,000 active; AID 485358, 2010;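 active means activation over 3 SD above normal in the single-dose calcium agonist read, cut at about 30% in these data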
#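 In this primary screen, compounds producing a positive calcium signal within 180 s of addition to tetracycline-induced, force-coupled HEK293 Trex D2 cells are flagged; cells are dye-loaded with a no-wash calcium kit beforehand.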
# A number is an active result; 0 = inactive; ? = inconclusive; - = no result shown.
SMILES,D2 PAM-1,D2 antag,D2 PAM-2,D2 ag-1,D2 ag-2
CN1C(=O)C(N=Nc2ccccc2C(=O)O)N(C)C1=S (configuration not stated),0,40.1,0,0,0
CCCN(CCC)CCNC(=O)c1nn(C)c2c1CS(=O)(=O)c1ccccc1-2,0,-,-,-,0
OCC[C@@H]1C[C@H](O)[C@@H](O)[C@@]2(Cc3ccccc3CO2)O1,0,0,0,0,0
O=c1[nH]c(NNC(=S)NC2CCCCC2)nc2c1C1(CCCC1)Cc1ccccc1-2,0,38,0,0,0
COc1cc(-c2nc(CN3CCN(c4ncccn4)CC3)c(C)o2)ccc1F,0,0,0,?,31
COc1ccc(NC(=O)C2CCC(=O)N2S(=O)(=O)c2ccc(C)cc2)cc1Cl (configuration not stated),0,34,0,0,0
CN(C)c1ccc(O)c2c1CC1CC3[C@@H](N(C)C)C(=O)C(C(N)=O)C(=O)[C@]3(O)C(=O)C1C2=O (some centres not stated),-,-,61,?,-
O=C(O)c1ccc2noc(-c3ccccc3)c2c1,0,0,0,0,0
CC(=O)N(Cc1c(C#N)c2ccccc2n1C)c1ccccc1,0,0,0,0,0
Fc1ccc(-c2nc3c4ccccc4ccn3c2CC2CCCCC2)cc1,-,-,0,0,-
COc1ccccc1CNC(=O)CN1C(=O)CCc2cc(S(=O)(=O)N3CCCCC3)ccc21,0,-,-,-,0
CCOC(=O)c1sc(N2C(=O)C(O)=C(C(=O)c3ccco3)C2c2cccc([N+](=O)[O-])c2)nc1C (configuration not stated),0,0,0,0,0
Cc1cccc(N(C(=O)c2sc(C)nc2C)C(C(=O)NCc2ccco2)c2ccccc2)c1 (configuration not stated),0,45.5,0,0,0
Cc1cc(NC(=O)CSCC(=O)Nc2cc(C(F)(F)F)ccc2N2CCCC2)no1,0,0,0,0,0
O=C(NCCN1CCN(c2ccccc2)CC1)Nc1cccc(Br)c1,0,0,0,0,0
Cc1c(Cl)cccc1-n1ncc(C(=O)Nc2ccc3c(c2)OCCO3)c1C1CCN(C(=O)OC(C)(C)C)CC1,0,-,-,-,0
O=C(NCc1ccco1)c1cccc(C(F)(F)F)c1,0,0,0,0,0
COc1ccccc1CNC(=O)C(Cc1ccccc1)NS(=O)(=O)c1ccc2c(c1)CCN2C(C)=O (configuration not stated),0,-,-,-,0
O=C(Nc1ccccc1O)c1cc2cc(Br)ccc2oc1=O,0,0,0,0,0
COc1ccc(C2=NS(=O)(=O)N(C)C(C(=O)N3CCC(C(N)=O)CC3)=C2)cc1,0,35,0,0,0
CCCCC(CC)CNC(=O)CCCn1c(=O)[nH]c2ccsc2c1=O (configuration not stated),0,-,-,-,0
COc1cc(/C=C(/C#N)c2nc3ccccc3[nH]2)ccc1OCC(=O)Nc1ccccc1C(C)C,0,32,0,0,0
CC(=O)NC(C)(c1ccccc1)c1nc(-c2cccc(F)c2)cs1 (configuration not stated),-,-,0,0,-
CC(=O)c1ccc(S(=O)(=O)NC2CC(=O)N(c3cccc(F)c3)C2)cc1 (configuration not stated),0,0,0,0,0
O=C(CCN1C(=O)c2ccc([N+](=O)[O-])cc2C1=O)Nc1ccc(O)cc1C(=O)O,0,0,61,?,0
SMILES,D2 PAM-1,D2 antag,D2 PAM-2,D2 ag-1,D2 ag-2
COc1ccccc1CN1CCN(Cc2nc(-c3ccc(C)cc3)oc2C)CC1,0,0,0,0,0
O=Cc1ccc2noc(-c3ccc(Cl)cc3)c2c1,-,-,80,?,-
CCOC(=O)c1c(CN2CCCCC2)oc2ccc(O)cc12,0,0,0,0,0
Cc1cc(C)cc(N=c2c([N+](=O)[O-])nn(-c3ccc(Cl)cc3)n2O)c1,0,0,?,0,0
CCOC(=O)c1sc(NC(=O)CSc2nc(C)cc(C)n2)c(C#N)c1C,0,0,0,0,0
CCOc1ccc(NC(=O)CCC(=O)NNS(=O)(=O)c2ccccc2[N+](=O)[O-])cc1,0,0,0,0,105
Cc1cc(C(=O)NCCCn2ccnc2)sc1-c1ccccc1,0,47.3,0,0,0
Cc1ccc(S(=O)(=O)N(C)C)cc1NC(=S)NCCc1ccccn1,0,34,0,0,0
CCCc1nnc(NC(=O)CCS(=O)(=O)c2ccccc2)s1,32,0,0,0,0
Cc1ccc(F)c(S(=O)(=O)NC(=O)C2(C)CCN2C(=O)c2cccc3ccccc23)c1 (configuration not stated),-,-,62,?,-
CC(C)CN(C(=O)Cn1c(C(F)(F)F)nc2ccccc21)c1c(N)n(Cc2ccccc2)c(=O)[nH]c1=O,-,-,0,0,-
CC(NC(=O)COc1ccccc1)C(=O)N1CCN(c2ccccc2)CC1 (configuration not stated),0,0,0,0,0
CCOC(=O)C1(CCOc2ccccc2)CCN(Cc2ccncc2)CC1,0,0,0,0,0
CC1CCN(CCOCCSc2ccc(Cl)cc2)CC1,0,45,0,0,0
O=C(CCCc1ccccc1)Nc1ccnn1C1CCN(Cc2ccc(Cl)cc2)CC1,0,35,0,0,0
O=c1[nH]c(/C=C/c2ccc3c(c2)OCO3)c([N+](=O)[O-])c(=O)[nH]1,0,0,-,-,0
C=CCn1c(COc2ccccc2)nnc1SCC(=O)O,33,0,0,0,0
COc1ccc(C2=Nn3c(nnc3-c3ccccc3OC)SC2)cc1OC,37,0,0,0,0
Cn1nnc(NC(=O)CSc2ccc(Cl)cc2)n1,0,40,0,0,0
CC1(C)Cc2c(sc(/N=C/N3CCCCCC3)c2C#N)C(C)(C)N1,0,0,0,0,0
COc1cc(C2Nc3cccc4cccc(c34)N2)ccc1OC(C)=O,0,0,?,0,0
O=C(Nc1ccc(C(=O)OCc2cc(=O)n3ccsc3n2)cc1)c1cccc(F)c1,0,-,-,-,0
COc1ccc(CN2Cc3cccc4c3[C@@H](CC2=O)[C@H](O)[C@H](O)C4)cc1,0,0,0,0,0
CCN1C(=O)c2ccccc2Sc2ccc(C(=O)NCCCN(CC(C)C)CC(C)C)cc21,0,42,0,0,0
COc1ccc(N2C(=O)C(Cl)=C(N3CCN(Cc4ccccc4)CC3)C2=O)cc1,-,-,0,0,-
CC(=O)N1CCN(C(=S)NC(=O)C23CC4CC(CC(C4)C2)C3)CC1,33.9,0,0,0,0

# Bioassay records as filed in PubChem.
